# Assay results reported in PubChem BioAssay AID1240 (Sanford-Burnham Center for Chemical Genomics, 2008).
# Among all 50,000 compounds or so, about 800 (1.6%) showed an effect of 50% or more. The sample as a whole holds a higher share of strong results than the screen did.
# Target: Bcl-2-like protein 10 (Homo sapiens) (UniProt Q9HD36)
# Experiment: TR3 peptide-Bcl-B binding displacers, biochemical primary FP assay, phenotype converters (AID 1240);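 also: 0% = Bcl-B with tracer peptide and DMSO and 100% = tracer peptide lacking Bcl-B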
# Conditions: GST-Bcl-B / FITC-TR3 peptide fluorescence polarization; stronger effect = higher value; compound at 3.75 mg/L
# Sequence of Bcl-2-like protein 10 (Homo sapiens) (Q9HD36 whole entry, looked up): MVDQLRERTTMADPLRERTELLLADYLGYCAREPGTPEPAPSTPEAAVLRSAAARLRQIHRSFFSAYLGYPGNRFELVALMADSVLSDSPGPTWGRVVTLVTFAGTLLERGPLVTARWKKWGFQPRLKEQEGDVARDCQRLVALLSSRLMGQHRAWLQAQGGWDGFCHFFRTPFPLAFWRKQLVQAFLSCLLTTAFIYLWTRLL
row,SMILES,displacement [%]
1,CCCCCCCNC1CC(=O)N(c2ccc(Br)cc2)C1=O (configuration not stated),1.7
2,CCOc1cccc(C(=O)Nc2cc(-c3nc4cc(C)cc(C)c4o3)ccc2C)c1,9.5
3,C=CCOc1ccc(/C=C2/C(=O)NC(=O)N(c3ccc(C)cc3)C2=O)cc1OCC,-2.8
4,Cc1cc(C)cc(N2C(=O)NC(=O)/C(=C\c3ccc(N(C)C)cc3)C2=O)c1,127
5,Cc1cc(=O)oc2c1c(C)nn2-c1ccc(Br)cc1,2.1
6,COc1cc(/C=C2\SC(=S)N(CC(=O)N3CCCc4ccccc43)C2=O)cc(OC)c1OC,91.5
7,C=CCNC(=O)CN(c1ccc(OC)cc1)S(C)(=O)=O,1.7
8,Cc1ccc(-c2ccc(C(=O)Nc3ccc(N4CCOCC4)cc3)o2)cc1Cl,10.8
9,N#C/C(=N\Nc1ccccc1)c1nc(-c2ccc(F)cc2)cs1,127
10,O=C1OC(c2ccccc2Br)=N/C1=C\c1cccnc1,4.7
11,CC(=O)Nc1sc2c(c1C(N)=O)CCC(C)C2 (configuration not stated),10.6
12,COc1cc([N+](=O)[O-])ccc1-c1ccc(/C=C2\C(=O)N(c3ccc(S(N)(=O)=O)cc3)N=C2C)o1,5.3
13,Cc1ccc(S(=O)(=O)NCCOc2ccccc2Cl)cc1[N+](=O)[O-],13
14,COc1ccc(C(=O)N2CCN(C3C4CC5CC(C4)CC3C5)CC2)cc1OC (configuration not stated),-6.5
15,CC(NC(=O)COc1ccc(C=C2C(=O)NC(=O)NC2=O)cc1)c1ccccc1 (configuration not stated),7.3
16,COc1ccc(/C=C2\SC(=O)NC2=S)cc1,67.8
17,CN1C(=O)/C(=C\c2ccccc2OCCOc2ccc(Br)cc2)SC1=S,2.3
18,CCCC1=NN2C(=N)/C(=C/c3ccccc3C)C(=O)N=C2S1,32.9
19,COc1ccc(/C=C2\C=C(c3ccc(Cl)cc3)OC2=O)cc1[N+](=O)[O-],36.4
20,O=C(Nc1ccccc1)c1ccccc1N=Cc1ccc(C=Nc2ccccc2C(=O)Nc2ccccc2)cc1,121
21,Cc1ccc(C2C(C(=O)c3cccs3)=C(O)C(=O)N2c2nncs2)cc1 (configuration not stated),121
22,O=C(O)c1ccc(-c2ccc(C=C3C(=O)c4ccccc4C3=O)o2)cc1Cl,25.2
23,COc1ccc(C(=O)/C=C/Nc2ccccc2F)cc1,5.6

row,SMILES,displacement [%]
1,CCC1=NN2C(=N)/C(=C/c3ccc(-c4ccccc4[N+](=O)[O-])o3)C(=O)N=C2S1,1.5
2,Cc1cccc(NC(=O)C2C(c3ccccc3)=C2c2ccccc2)c1C,5.5
3,Cc1sccc1/C=N/NC(=O)C1CC1,3
4,Cc1nc2c(sc3nc(C)c(C)c(C)c32)c(=O)o1,0
5,CCOc1cc(C2NC(=S)NC(C)=C2C(=O)Nc2ccc(Cl)cc2)ccc1O (configuration not stated),-3.2
6,O=C1NC(=O)N(c2ccccc2)C(=O)/C1=C\c1ccc(-c2ccc([N+](=O)[O-])cc2)o1,130
7,O=C(Nc1ccc(Cl)c(-c2nc3ccccc3o2)c1)c1cccc(F)c1,-5.1
8,COC(=O)COc1ccc2c(=O)c(Oc3ccc(C(C)(C)C)cc3)coc2c1,8
9,O=C1c2c(Cl)ccc(Cl)c2C(=O)N1c1ccccc1O,9.8
10,CCOC(=O)C1=C(c2ccccc2)N=c2s/c(=C\c3cccnc3)c(=O)n2C1c1cccc(OC)c1OC (configuration not stated),5.1
11,Cc1ccc(S(=O)(=O)N/N=C/c2ccc(-c3ccc([N+](=O)[O-])cc3C)o2)cc1,52.8
12,O=C1S/C(=C\c2ccc(-c3ccccc3[N+](=O)[O-])o2)C(=O)N1c1ccccc1,47.7
13,O=C(Nc1ccc2oc(-c3ccncc3)nc2c1)c1cccnc1,61.6
14,COc1ccc(Br)cc1C(=O)Nc1ccc(-c2nc3ncccc3o2)cc1,5.4
15,Cc1cccc(N2CCN(C3=NC(=O)/C(=C/c4ccc(-c5cccc([N+](=O)[O-])c5)o4)S3)CC2)c1,9.8
16,CCOc1ccc(/C=C2/SC(=S)NC2=O)c(OCC)c1,114
17,CCOc1ccc(-c2csc(-c3cc4ccccc4oc3=O)n2)cc1,-2.8
18,C=CCc1ccccc1OCCn1cc(C=C2C(=O)NC(=S)NC2=O)c2ccccc21,53.6
19,CNCCOc1nc(-c2ccccc2)cc(-c2ccccc2)n1,-7.8
20,CCc1ccc(NC(=O)c2cncc(Br)c2)cc1,15
21,C=CCOc1ccc(/C=C2\C(=O)NC(=O)N(c3ccc(Cl)cc3)C2=O)cc1OCC,-4
22,CC(O)c1cccc(NC(=O)c2nn3c(c2Cl)NC(c2ccco2)CC3C(F)(F)F)c1 (configuration not stated),-0.1
23,COc1cc(CN=Cc2c(O)n(-c3ccc(F)cc3)c(=O)[nH]c2=O)cc(OC)c1,84.7

row,SMILES,displacement [%]
1,Cc1ccc2oc(-c3cccc(NC(=O)/C=C/c4cccc([N+](=O)[O-])c4)c3C)nc2c1,-24.7
2,Cc1cc(OCC(=O)Nc2ccc(Nc3ccccc3)cc2)ccc1Br,1.1
3,CCOC(=O)c1c(NC(=O)c2ccc(Cl)cc2)sc(C(=O)Nc2ccccc2OCC)c1C,3.5
4,O=C1C2=C(Nc3ccccc3SC2c2ccc([N+](=O)[O-])cc2)c2ccccc21 (configuration not stated),-6
5,O=C(NC1=Nc2cccc3cccc1c23)c1cccc(C(F)(F)F)c1,62.1
6,Cn1c2c(c(=O)n(C)c1=O)C(c1ccc(Br)cc1)C1=C(N2)c2ccccc2C1=O (configuration not stated),-10.4
7,C=CCN1C(=O)/C(=C/c2cccc(OCc3ccccc3Cl)c2)SC1=S,-4.4
8,Cc1no[n+]([O-])c1COc1ccc(C=C2C(=O)NC(=O)NC2=O)cc1,2.5
9,CC(C)C1=NN2C(=N)/C(=C/c3ccc(-c4cccc([N+](=O)[O-])c4)o3)C(=O)N=C2S1,173
10,CC(C)(C)c1ccc(-c2nn(CNc3cccc(Cl)c3)c(=S)o2)cc1,14
11,CC(=O)NC1=NC(=O)/C(=C\c2sccc2C)S1,98.2
12,Cc1ccc2nsnc2c1NC(=O)c1ccc(Br)o1,15.6
13,C=CCc1ccccc1OCCOc1ccc(/C=c2\sc3nc4ccccc4n3c2=O)cc1OCC,100
14,CCOC(=O)C(=CNCCC(=O)O)C(=O)OCC,14.6
15,COc1cc(/C=C2\SC(N)=NC2=O)cc(Br)c1OC,-25.9
16,COc1ccc(NC(=O)CCN2C(=O)/C(=C/c3ccc(F)cc3)SC2=S)cc1,12.3
17,Cc1ccc(N=Cc2c(O)c([N+](=O)[O-])cc3oc4c(c23)CCCC4)cc1C,-1.4
18,CCOc1cccc(NC(=O)/C(C#N)=C/c2cn(CC(=O)Nc3ccccc3)c3ccccc23)c1,104
19,CCOC(=O)C(Cc1cc(C)c(CC(C(=O)OCC)C(=O)OCC)cc1C)C(=O)OCC,-8.7
20,FC(F)(F)c1cc(/C=C/c2ccccc2)no1,7.7
21,O=C1NC(=S)S/C1=C/c1ccc(Oc2ccc(C(F)(F)F)cc2[N+](=O)[O-])c(Cl)c1,2.8
22,O=C(NCC1CCCO1)c1ccc(S(=O)(=O)N2CCCCC2)cc1 (configuration not stated),-4.5
23,O=C(N/N=C/c1ccco1)c1ccc(C(=O)N/N=C/c2ccco2)cc1,27.6

row,SMILES,displacement [%]
1,COc1ccc(/C=C2\SC(=S)N(Cc3ccco3)C2=O)cc1OC,21.8
2,Cc1cc(C=C2C(=O)c3ccccc3C2=O)c(C)n1-c1cccc([N+](=O)[O-])c1,11.8
3,C=CCN1C(=O)/C(=C/c2cc(C)n(-c3ccc(C(=O)OC)cc3)c2C)SC1=S,109
4,Cn1cc(C=C2C(=O)NC(=S)NC2=O)c2ccccc21,8.8
5,Cc1cc(OCC(=O)NC(C)c2ccccc2)cc(C)c1Cl (configuration not stated),1.4
6,COC(=O)C1=C(C)N(c2ccc(C)c(C)c2)/C(=C/c2ccco2)C1=O,8.8
7,Cc1cc(/C=C2/C(=O)NC(=O)N(c3ccccc3)C2=O)c(C)n1-c1ccccc1,30.8
8,COc1cc(/C=C2\NC(=S)NC2=O)ccc1Oc1ccc([N+](=O)[O-])cn1,8.2
9,CC(=O)Nc1ccc(S(=O)(=O)NC(=O)C23CC4CC(CC(C4)C2)C3)cc1,0.8
10,CCCC(C)NS(=O)(=O)c1ccccc1[N+](=O)[O-] (configuration not stated),3
11,Cc1oc2c(CN3CC4(C)CC3CC(C)(C)C4)c(O)ccc2c(=O)c1-c1nc2ccccc2s1 (configuration not stated),11.2
12,COc1ccc(C)cc1NC(=O)c1cccnc1,20.4
13,COc1ccc(/C=C2/C=C(c3ccccc3)OC2=O)c(OC)c1,-30
14,Cc1ccc(OCC(=O)NCc2ccco2)c(C)c1,-2.9
15,CCOc1ccc2c(=O)c(-c3nc4ccccc4s3)coc2c1,7.8
16,O=C(Oc1cccc(-c2cnc3ccccc3n2)c1)c1cccc(S(=O)(=O)N2CCOCC2)c1,225
17,COC(=O)c1cc(C(=O)N2CCCC2)cc([N+](=O)[O-])c1,12.7
18,Cc1ccc(C)n1Cc1ccc(C(=O)O)cc1,66.4
19,COc1ccc(/C=C2/SC(=O)N(CC(=O)Nc3ccc(F)c(Cl)c3)C2=O)cc1OC,12.3
20,COc1ccc(Br)cc1/C=C\C(=O)Nc1ccc([N+](=O)[O-])cc1OC,4.8
21,O=C(Nc1c(C(=O)N2CCN(Cc3ccccc3)CC2)cnn1-c1ccccc1)c1cccc(F)c1,3
22,COc1cccc(-n2c(O)c(C(c3ccccn3)c3c(O)n(-c4cccc(OC)c4)c(=O)[nH]c3=O)c(=O)[nH]c2=O)c1,67.7
23,NC(=O)c1ccccc1N=Cc1cc(Cl)cc(Cl)c1O,-7.2

row,SMILES,displacement [%]
1,Cc1ccc(C(=O)Nc2ccc(-c3nc4ncccc4o3)cc2)cc1C,21.5
2,CSc1ccc(S(=O)(=O)NCc2ccccc2C)cc1,16.3
3,COc1ccc(C(=O)CSc2nc3c(c(-c4ccc(C)o4)c2C#N)CCCC3)cc1,7.6
4,COc1ccccc1N1C(=O)NC(=O)/C(=C/c2c(OC)ccc3ccccc23)C1=O,1.1
5,CCOC(=O)c1c(NC(=O)/C=C/c2cccs2)sc(C)c1C,2.9
6,O=C(/C=C/c1ccc(Cl)cc1)Nc1ccc(-c2nc3ccccc3o2)c(O)c1,-0.3
7,Cc1ccc(-c2nc3s/c(=C\c4cn(-c5ccccc5)nc4-c4ccccc4)c(=O)n3n2)cc1,8.5
8,Nc1nnc2c(n1)-c1ccccc1C2=O,1
9,Cc1[nH]c2ccccc2c1/C=C/c1nc2ccccc2c(=O)n1C,186
10,CCOc1cc(OCC)cc(C(=O)Nc2ccc3oc(-c4ccc(OC)cc4)nc3c2)c1,4.2
11,CCCCCC(=O)N1c2ccccc2NC2=C(C(=O)CC(c3ccc(OC)cc3)C2)C1c1ccco1 (configuration not stated),-3.9
12,Cc1ccc(C(=O)Nc2cccc(NC(=O)c3ccco3)c2)cc1C,60.4
13,Cc1ccc(-c2[nH]n3c(=O)c4c(nc3c2C)CCS4)cc1,-0.6
14,N/C(=N\c1nc2ccccc2o1)NC(=O)c1ccc(F)cc1,1.4
15,COc1ccc(N2C(=O)NC(=O)/C(=C/c3ccc(I)o3)C2=O)cc1,3.6
16,Cc1ccc(-c2csc(/C(C#N)=C\c3ccc(C)s3)n2)cc1,-2.9
17,CCOc1ccc(C2=C/C(=C/c3ccc(OC)c(OC)c3)C(=O)O2)cc1,34.8
18,O=C1C(=O)N(c2ccccc2Br)C(=O)N1c1cccc(Cl)c1,5.7
19,COc1ccc(N2C(=O)C3C(c4ccccc4Cl)OC4(C(=O)c5ccccc5C4=O)C3C2=O)c(OC)c1 (configuration not stated),12.5
20,CCc1cc(C)cc(OCCn2cc(/C=C3/SC(=S)NC3=O)c3ccccc32)c1,78.8
